Test [1] can be described thus: anti-His antibody binders, primary screen, artefact control for SMM control protein annotation, biochemical, small-molecule microarray, 635 nm fluorescence (AID 1128).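 Note: score merges feature fluorescence with signal-to-noise for each printed compound spot.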 As to conditions: anti-His Alexa647 antibody binding, higher = more signal.
For test [2], the system named is Human papillomavirus type 1a E7 protein (residues 1-88). Kind of test: HPV1a E7 small-molecule binders, primary screen, biochemical, small-molecule microarray, residues 1-88, 635 nm (AID 1129). As to conditions: small-molecule microarray binding, fluorescence 635 nm; higher = more signal.
Test [3] has as its target Focal adhesion kinase 1 (Homo sapiens) (UniProt Q05397). Kind of test: small-molecule microarray binders of FAK, primary screen, biochemical, 635/667 nm fluorescence, BSA, DTT (AID 1130).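 Note: composite of spot emission at 667 nm and signal to noise over triplicate slides.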 As to conditions: PTK2 binding, 635 nm fluorescence, higher = more signal.
In test [4] the test system is Fibrinogen (Alexa647-labelled). Briefly: fibrinogen binders on compound microarrays, profiling panel, artefact control for SMM control-protein annotation, biochemical, small-molecule microarray, 635/667 nm fluorescence (AID 1131).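 Note: z-score merges 667 nm fluorescence with per-spot signal-to-noise over triplicate slides.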 As to conditions: fibrinogen-A647 binding fluorescence, higher = more signal.
The target of test [5] is Follistatin (Homo sapiens) (UniProt P19883). Kind of test: follistatin binders on small-molecule microarrays, primary screen, biochemical, small-molecule microarray, 635/667 nm fluorescence (AID 1132). Particulars: FST binding, 635 nm fluorescence, higher = more signal.
Test [6] has as its target Fibroblast growth factor 2 (Homo sapiens) (UniProt P09038). Briefly: FGF2 binders on small-molecule microarrays, primary screen, biochemical, small-molecule microarray, 635/667 nm fluorescence (AID 1133). Particulars: small-molecule microarray binding, FGF2, fluorescence 635/667; higher = more signal.
The nature of test [7]: mitochondrial membrane potential change in A549 cells, profiling panel, cell-based, JC-1 fluorescence, basal, 24 h, 100 nL (AID 1138).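 Note: A549 lung adenocarcinoma cells under basal conditions with no added stimulus; test concentration not given here.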 Particulars: higher = more signal.
For a further test, the system named is Lefty1. Kind of test: Lefty1 binders on small-molecule microarrays, primary screen, biochemical, small-molecule microarray, 635/667 nm fluorescence (AID 1139). Particulars: small-molecule microarray binding, fluorescence 635/667; higher = more signal.
For test [8], the system named is wheat germ agglutinin (Triticum aestivum), Alexa647-labelled. Kind of test: wheat germ agglutinin binders on compound microarrays, profiling panel, artefact control for SMM control-protein annotation, biochemical, small-molecule microarray, 635/667 nm fluorescence (AID 1140).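 Note: score merges 667 nm feature emission with signal to noise over triplicate slides.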 As to conditions: WGA-A647 binding, 635 nm fluorescence, higher = more signal.
Test [9] has as its target Luciferin 4-monooxygenase (Photinus pyralis) (UniProt P08659). Briefly: firefly luciferase enzyme inhibitors, primary screen, biochemical, luminescence, purified enzyme, 2006 set (AID 1141).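 Note: cell-free assay with purified firefly luciferase at 100 ng per well in PBS; test concentration not given here.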 As to conditions: SteadyGlo luminescence, 30 min, higher = more signal, called active from +8 up or from −8 down.

Each structure is given as a SMILES string. Calls of active or inactive are those of the source.

Focal adhesion kinase 1 (Homo sapiens), sequence (Q05397 whole entry, looked up): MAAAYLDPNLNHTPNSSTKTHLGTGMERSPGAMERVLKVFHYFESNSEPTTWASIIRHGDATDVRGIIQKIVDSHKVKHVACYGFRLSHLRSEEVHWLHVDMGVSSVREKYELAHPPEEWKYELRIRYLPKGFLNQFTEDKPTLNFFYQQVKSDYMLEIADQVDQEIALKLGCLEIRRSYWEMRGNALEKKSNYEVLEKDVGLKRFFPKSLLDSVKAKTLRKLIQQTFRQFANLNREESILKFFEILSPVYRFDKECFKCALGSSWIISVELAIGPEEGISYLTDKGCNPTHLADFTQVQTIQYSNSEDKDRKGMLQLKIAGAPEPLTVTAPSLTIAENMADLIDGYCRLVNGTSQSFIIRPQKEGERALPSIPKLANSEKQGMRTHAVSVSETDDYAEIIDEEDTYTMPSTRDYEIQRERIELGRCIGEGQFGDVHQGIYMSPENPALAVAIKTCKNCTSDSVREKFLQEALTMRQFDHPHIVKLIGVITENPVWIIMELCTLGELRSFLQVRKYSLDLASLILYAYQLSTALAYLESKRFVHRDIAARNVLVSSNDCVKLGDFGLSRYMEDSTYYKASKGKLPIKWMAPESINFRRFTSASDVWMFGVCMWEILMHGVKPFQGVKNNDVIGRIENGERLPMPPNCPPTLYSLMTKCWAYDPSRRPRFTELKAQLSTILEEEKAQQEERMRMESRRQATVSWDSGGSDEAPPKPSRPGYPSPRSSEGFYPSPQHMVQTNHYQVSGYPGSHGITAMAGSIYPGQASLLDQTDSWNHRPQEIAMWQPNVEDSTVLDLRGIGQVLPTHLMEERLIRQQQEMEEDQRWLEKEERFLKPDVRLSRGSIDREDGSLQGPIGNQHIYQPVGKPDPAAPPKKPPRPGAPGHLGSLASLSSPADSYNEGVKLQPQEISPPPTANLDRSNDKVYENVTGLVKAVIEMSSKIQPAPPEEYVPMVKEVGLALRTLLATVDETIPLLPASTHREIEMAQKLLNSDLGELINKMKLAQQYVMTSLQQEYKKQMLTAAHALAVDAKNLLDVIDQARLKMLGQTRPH
Luciferin 4-monooxygenase (Photinus pyralis), sequence (P08659 whole entry, looked up): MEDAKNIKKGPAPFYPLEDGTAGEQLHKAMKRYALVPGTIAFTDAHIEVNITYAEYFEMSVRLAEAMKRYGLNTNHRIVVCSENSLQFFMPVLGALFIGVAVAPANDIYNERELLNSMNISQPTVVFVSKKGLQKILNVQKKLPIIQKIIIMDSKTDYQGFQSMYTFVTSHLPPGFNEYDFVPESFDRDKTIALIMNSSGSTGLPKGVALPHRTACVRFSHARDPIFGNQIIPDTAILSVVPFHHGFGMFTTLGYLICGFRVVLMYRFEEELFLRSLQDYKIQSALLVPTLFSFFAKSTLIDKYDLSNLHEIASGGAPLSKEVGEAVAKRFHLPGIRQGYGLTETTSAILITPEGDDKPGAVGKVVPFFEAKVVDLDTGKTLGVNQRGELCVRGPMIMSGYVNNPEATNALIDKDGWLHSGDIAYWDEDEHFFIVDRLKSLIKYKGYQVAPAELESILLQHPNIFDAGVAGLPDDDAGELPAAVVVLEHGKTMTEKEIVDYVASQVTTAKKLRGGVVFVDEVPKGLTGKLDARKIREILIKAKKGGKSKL
Follistatin (Homo sapiens), sequence (P19883 whole entry, looked up): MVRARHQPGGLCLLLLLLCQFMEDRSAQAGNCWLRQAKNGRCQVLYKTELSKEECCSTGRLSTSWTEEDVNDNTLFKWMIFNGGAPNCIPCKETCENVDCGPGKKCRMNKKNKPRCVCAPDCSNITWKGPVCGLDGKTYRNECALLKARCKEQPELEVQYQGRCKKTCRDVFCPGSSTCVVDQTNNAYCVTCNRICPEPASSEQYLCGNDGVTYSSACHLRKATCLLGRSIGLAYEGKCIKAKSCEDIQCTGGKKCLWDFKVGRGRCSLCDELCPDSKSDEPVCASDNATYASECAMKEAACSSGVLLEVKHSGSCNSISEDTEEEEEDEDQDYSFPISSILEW
Fibroblast growth factor 2 (Homo sapiens), sequence (P09038 whole entry, looked up): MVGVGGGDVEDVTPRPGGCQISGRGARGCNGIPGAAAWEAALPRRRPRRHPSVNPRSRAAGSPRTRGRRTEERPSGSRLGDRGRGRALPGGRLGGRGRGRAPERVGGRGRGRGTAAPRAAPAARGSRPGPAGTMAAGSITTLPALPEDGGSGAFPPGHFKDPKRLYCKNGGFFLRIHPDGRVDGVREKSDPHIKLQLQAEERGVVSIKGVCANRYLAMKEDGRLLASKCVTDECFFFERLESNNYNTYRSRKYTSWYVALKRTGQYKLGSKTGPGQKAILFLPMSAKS

Consider `CN(C)CCCC[C@@H]1NC(=O)[C@H]2C[C@@H](C(=O)NCCCCCCNC(=O)CS)[C@@H](c3cccc(OCCO)c3)N2C1=O`, for which the composite z-score in test [1] worked out at 1.17; in test [2] it was 0.593; in [3], 0.292; in test [4] it was 0.511; in test [5], 0.52; in [6], 1. Also, the results for the composite z-score (in the test on Lefty1; in [8]) were -0.673 and -0.115, respectively. The z-score in [7] was 0.115; in [9], 0.117 (inactive).
Take `C=C(COC)C(=O)CC[C@H](OC(C)=O)c1ccccc1OCCO`: the composite z-score in test [1] was 0.342; in [2], -0.538; in test [3], 0.253; in test [4], -0.674; in test [5], 1.26; in test [6] it was 1.73. Moreover, the composite z-score was 1.13 with Lefty1 and -0.368 in test [8]. For the same compound, the z-score in test [7] was 0.0429; in test [9], -1.61 (inactive).
`CC(C)N1C(=O)[C@@]2(Cc3ccccc31)c1ccccc1C(=O)N(Cc1ccccc1C(F)(F)F)[C@H]2c1ccc(CO)cc1`: the composite z-score was 0.175 in test [1]; 0.174 in test [2]; 0.368 in [3]; -0.0628 in test [4]; 0.902 in test [5]; 1.18 in test [6]. Moreover, the figures for the composite z-score (with Lefty1; in test [8]) were 0.76 and -0.203, respectively. The z-score in test [7] was -0.602; in [9] it was -0.301 (inactive).
Consider `C=CCOC(=O)[C@H]1[C@@H]2C(=O)O[C@@H](c3ccccc3)[C@@H](c3ccccc3)N2[C@@H](c2ccc(OCCOC(=O)[C@H]3C[C@H]4C(=O)NCC(=O)N4[C@H]3c3cccc(OCCO)c3)cc2)[C@]12C(=O)Nc1ccc(I)cc12`, for which the composite z-score was 0.844 in test [1]; 1.06 in test [2]; 0.835 in [3]; 0.494 in test [4]; 1.41 in test [5]; 1.37 in test [6]. Further, the composite z-score in the test with Lefty1 was determined as 1.5; in test [8] it was 0.288. In addition, the figures for the z-score in test [7] and in test [9] were -0.715 and -0.919 (inactive), respectively.
Turning to `O=C1NC(=O)C2C1C=CC(C(O)C(O)CO)N2Nc1ccccn1` (stereo not given), the composite z-score is 0.37 in test [1]; 0.434 in test [2]; -0.201 in test [3]; 0.485 in [4]; 0.176 in test [5]; -0.0885 in test [6]. Further, the figures for the composite z-score (in the test on Lefty1; in [8]) were 0.0364 and 0.333, respectively. The z-score is 0.767 in test [7] and -1.41 (inactive) in test [9].
Turning to `COCCOC(=O)N1C(=O)[C@@]2(c3cc(C#CCNC(N)=O)ccc31)[C@H](C(=O)Nc1nc3ccccc3s1)[C@H]1C(=O)O[C@H](c3ccccc3)[C@H](c3ccccc3)N1[C@@H]2c1ccc(O)cc1`, the composite z-score stood at 0.216 in test [1]; 0.93 in test [2]; 0.164 in [3]; 0.9 in [4]; 1.31 in [5]; 0.802 in test [6]. Besides, the results for the composite z-score (in the test with Lefty1; in [8]) were 0.392 and 0.934, respectively. The z-score in test [7] is -2.44; in test [9], -0.518 (inactive).
With `COc1cccc(C)c1NC(=O)O[C@H]1[C@H](OC(=O)Nc2ccccc2-c2ccccc2)[C@@H](OC(=O)Nc2ccccc2-c2ccccc2)[C@@H](OC)O[C@@H]1CO`, the composite z-score in [1] was determined as 1; in test [2] it was 1.25; in test [3], 1.29; in test [4], 1.02; in test [5], 1.27; in test [6], 0.317. The composite z-score in the test with Lefty1 worked out at 0.719; in [8], 0.55. Also, the z-score is -0.158 in test [7] and -0.742 (inactive) in [9].
For the compound `COc1ccc(NN2C(C(O)c3ccc(F)cc3)C=CC3C(=O)N(C4CCCCC4)C(=O)C32)cc1` (stereo not given), the composite z-score amounted to 0.683 in test [1]; 1.25 in [2]; 0.382 in [3]; 0.997 in test [4]; 1.15 in test [5]; 0.314 in test [6]. Also, the composite z-score in the test on Lefty1 came to 0.174; in test [8], 1.14. For the same compound, the z-score in test [7] is -0.462; in test [9], 0.613 (inactive).
For `COC(=O)C[C@H]1O[C@]2(C(=O)N(C)c3ccccc32)[C@@H](C)[C@@H]1[Si](C)(C)c1ccccc1`, the composite z-score in test [1] was 0.83; in [2] it was 0.941; in test [3], 0.764; in test [4] it was 0.794; in test [5] it was 1.05; in test [6], 0.856. The composite z-score turned out to be 0.966 in the test with Lefty1 and 0.219 in [8]. Besides, the z-score is 0.186 in test [7] and 1.24 (inactive) in [9].
`COCCOC(=O)N1C(=O)[C@@]2(c3cc(C#CCCO)ccc31)[C@H](c1ccc(O)cc1)N1[C@H](c3ccccc3)[C@H](c3ccccc3)OC(=O)[C@H]1[C@@H]2C(=O)NC[C@H](O)c1ccccc1`: the composite z-score in [1] was found to be 2.05; in test [2], 1.2; in test [3], 0.553; in test [4], 0.0868; in test [5] it was 1.17; in test [6] it was 0.767. Further, the composite z-score is 0.958 with Lefty1 and -0.333 in test [8]. Besides, the z-score in test [7] is -0.703; in test [9] it was -1.52 (inactive).
Take `O=C(N1CCOCC1)[C@]1(CCS(=O)(=O)c2ccccc2)N=C(c2ccc(OCCCO)cc2)O[C@@H]1c1ccccc1`: the composite z-score in test [1] came to 2.94; in test [2] it was 1.23; in [3] it was 0.99; in test [4] it was 0.996; in test [5], 1.25; in test [6], 0.23. Besides, the composite z-score in the test with Lefty1 was -0.588; in test [8], 1.29. For the same compound, the results for the z-score in test [7] and in [9] were 1.1 and -1.55 (inactive), respectively.
Turning to `C[N+](C)(C)CCCC[C@@H]1NC(=O)[C@H]2C[C@@H](C(=O)O)[C@@H](c3ccc(O)cc3)N2C1=O`, the composite z-score was 1.04 in test [1]; 0.123 in test [2]; -0.216 in test [3]; -0.223 in test [4]; 0.864 in test [5]; 0.948 in [6]. In addition, the composite z-score was 0.155 in the test with Lefty1 and -0.185 in test [8]. Further, the figures for the z-score in [7] and in test [9] were 1.49 and -1.93 (inactive), respectively.
For the compound `C=C(C)C1CN([C@H](CO)c2ccccc2)C(=O)/C1=C\c1ccccc1` (stereo not given in full), the composite z-score in test [1] is -0.288; in test [2], 0.145; in test [3], -0.234; in [4], 0.237; in test [5], 0.803; in test [6], 1.14. Also, the composite z-score in the test with Lefty1 was -0.0605; in test [8] it was 0.726. The z-score in [7] is -1.06; in [9], 0.264 (inactive).
With `C=CCOC(=O)[C@@H]1[C@H]2C(=O)O[C@H](c3ccccc3)[C@H](c3ccccc3)N2[C@H](c2ccc(OCCOC(=O)[C@H]3C[C@H]4C(=O)N[C@@H](CCCCN(C)C)C(=O)N4[C@H]3c3cccc(OCCO)c3)cc2)[C@@]12C(=O)Nc1ccccc12`, the composite z-score in test [1] is 2.06; in [2], -0.246; in [3], 0.0815; in test [4], 0.498; in test [5] it was 0.519; in test [6] it was 0.382. Also, the composite z-score with Lefty1 is -0.0986; in test [8], 0.517. Besides, the z-score in test [7] was -0.407; in test [9], 0.892 (inactive).
In the case of `C=CCNC(=O)[C@H]1[C@@H]2C(=O)O[C@@H](c3ccccc3)[C@@H](c3ccccc3)N2[C@@H](c2ccc(OCCO)cc2)[C@]12C(=O)N(C(=O)OCCOC)c1ccc(C#CCC(C(=O)OC)C(=O)OC)cc12`, the composite z-score in test [1] was found to be 0.302; in test [2] it was 1.2; in [3], 0.227; in test [4], 0.94; in [5], 1.27; in [6], 0.252. Also, the composite z-score in the test with Lefty1 came out at 1.27; in [8] it was 1.26. Further, the z-score was -0.933 in test [7] and -0.515 (inactive) in test [9].
For the compound `COc1c(C)cc(-c2nc(-c3ccccc3)c3c(c2C)CO[Si]3(C(C)C)C(C)C)cc1C`, the composite z-score in test [1] is -0.0017; in [2], 0.223; in [3], 0.0945; in [4], 0.42; in test [5], 0.62; in test [6] it was 0.376. Further, the composite z-score in the test with Lefty1 is 0.53; in test [8], -0.0784. The z-score was 0.87 in test [7] and 0.722 (inactive) in test [9].

Values taken from PubChem BioAssay.
